Test results: the supplement of paper PMC11001985
Values without a mark were called inactive.

Each target was assayed with C#CCNC(=O)CCSSCCC(=O)NCCc1ccc(C=O)c(C=O)c1 (assay: lysine labeling ratio R10:1 (500 µM / 50 µM probe), SILAC-ABPP in living cells; higher = lower intrinsic lysine reactivity toward the probe, active = 2 or less). Conditions: HeLa; probe concentrations 500 vs 50 µM.
Outline: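 The two probe levels, 50 µM and 500 µM, of an alkyne-tagged, disulfide-linked lysine probe were applied to living light and heavy SILAC HeLa cells in PBS at room temperature, and the labels were run in both forward and reverse orientation. Mixed lysates underwent biotin-azide click chemistry, trypsin digestion, neutravidin capture, DTT release and alkylation before LC-MS/MS on a TIMS-TOF Pro. R is the filtered median high-probe/low-probe MS1 peptide ratio for each lysine, summarised as the median over forward and reverse replicates. Nothing above 20 is reported; such values are set to 20.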

Sequence of UniProt P13667 (P13667 whole entry): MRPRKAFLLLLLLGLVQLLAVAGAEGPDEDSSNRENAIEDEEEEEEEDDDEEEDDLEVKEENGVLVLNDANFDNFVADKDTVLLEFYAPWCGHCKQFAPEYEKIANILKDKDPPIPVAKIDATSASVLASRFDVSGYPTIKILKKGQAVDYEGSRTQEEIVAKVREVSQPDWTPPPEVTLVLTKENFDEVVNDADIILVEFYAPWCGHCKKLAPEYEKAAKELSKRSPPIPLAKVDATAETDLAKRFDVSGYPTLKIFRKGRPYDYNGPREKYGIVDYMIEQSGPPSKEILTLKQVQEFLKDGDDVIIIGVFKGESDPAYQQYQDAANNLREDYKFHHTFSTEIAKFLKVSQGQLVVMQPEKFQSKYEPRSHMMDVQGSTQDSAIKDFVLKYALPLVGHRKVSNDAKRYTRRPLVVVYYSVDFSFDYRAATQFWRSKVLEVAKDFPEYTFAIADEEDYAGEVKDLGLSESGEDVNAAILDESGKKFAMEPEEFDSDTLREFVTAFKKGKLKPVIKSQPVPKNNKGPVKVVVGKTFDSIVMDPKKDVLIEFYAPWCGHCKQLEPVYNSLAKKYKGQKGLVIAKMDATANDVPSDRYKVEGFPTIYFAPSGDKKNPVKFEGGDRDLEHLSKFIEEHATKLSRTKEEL
Sequence of UniProt Q06830 (Q06830 whole entry): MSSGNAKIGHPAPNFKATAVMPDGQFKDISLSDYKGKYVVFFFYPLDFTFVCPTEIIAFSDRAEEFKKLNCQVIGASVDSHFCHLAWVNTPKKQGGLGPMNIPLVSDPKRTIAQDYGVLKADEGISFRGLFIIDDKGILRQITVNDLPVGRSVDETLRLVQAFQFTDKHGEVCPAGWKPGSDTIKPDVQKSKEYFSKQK
Sequence of UniProt P10909 (P10909 whole entry): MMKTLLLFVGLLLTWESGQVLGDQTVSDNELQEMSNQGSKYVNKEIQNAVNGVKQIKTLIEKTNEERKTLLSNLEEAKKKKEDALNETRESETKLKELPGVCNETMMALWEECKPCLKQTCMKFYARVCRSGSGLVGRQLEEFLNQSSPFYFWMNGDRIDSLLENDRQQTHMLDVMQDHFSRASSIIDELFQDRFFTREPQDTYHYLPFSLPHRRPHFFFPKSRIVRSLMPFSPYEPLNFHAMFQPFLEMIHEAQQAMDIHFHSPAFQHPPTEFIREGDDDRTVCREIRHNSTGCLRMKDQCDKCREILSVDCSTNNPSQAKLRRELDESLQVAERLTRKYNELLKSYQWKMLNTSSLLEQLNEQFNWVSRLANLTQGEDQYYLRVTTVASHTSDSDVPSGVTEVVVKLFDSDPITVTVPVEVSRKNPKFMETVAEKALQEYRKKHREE
Sequence of UniProt Q53GQ0 (Q53GQ0 whole entry): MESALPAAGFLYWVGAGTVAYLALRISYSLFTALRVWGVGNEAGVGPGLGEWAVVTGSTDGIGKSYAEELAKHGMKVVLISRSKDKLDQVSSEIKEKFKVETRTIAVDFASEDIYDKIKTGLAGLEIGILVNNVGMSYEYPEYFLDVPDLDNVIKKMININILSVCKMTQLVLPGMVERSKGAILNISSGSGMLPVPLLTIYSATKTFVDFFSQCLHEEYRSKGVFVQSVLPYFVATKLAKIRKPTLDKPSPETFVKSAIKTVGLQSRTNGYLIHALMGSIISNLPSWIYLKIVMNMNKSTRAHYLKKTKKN
Sequence of UniProt P02751 (P02751 whole entry): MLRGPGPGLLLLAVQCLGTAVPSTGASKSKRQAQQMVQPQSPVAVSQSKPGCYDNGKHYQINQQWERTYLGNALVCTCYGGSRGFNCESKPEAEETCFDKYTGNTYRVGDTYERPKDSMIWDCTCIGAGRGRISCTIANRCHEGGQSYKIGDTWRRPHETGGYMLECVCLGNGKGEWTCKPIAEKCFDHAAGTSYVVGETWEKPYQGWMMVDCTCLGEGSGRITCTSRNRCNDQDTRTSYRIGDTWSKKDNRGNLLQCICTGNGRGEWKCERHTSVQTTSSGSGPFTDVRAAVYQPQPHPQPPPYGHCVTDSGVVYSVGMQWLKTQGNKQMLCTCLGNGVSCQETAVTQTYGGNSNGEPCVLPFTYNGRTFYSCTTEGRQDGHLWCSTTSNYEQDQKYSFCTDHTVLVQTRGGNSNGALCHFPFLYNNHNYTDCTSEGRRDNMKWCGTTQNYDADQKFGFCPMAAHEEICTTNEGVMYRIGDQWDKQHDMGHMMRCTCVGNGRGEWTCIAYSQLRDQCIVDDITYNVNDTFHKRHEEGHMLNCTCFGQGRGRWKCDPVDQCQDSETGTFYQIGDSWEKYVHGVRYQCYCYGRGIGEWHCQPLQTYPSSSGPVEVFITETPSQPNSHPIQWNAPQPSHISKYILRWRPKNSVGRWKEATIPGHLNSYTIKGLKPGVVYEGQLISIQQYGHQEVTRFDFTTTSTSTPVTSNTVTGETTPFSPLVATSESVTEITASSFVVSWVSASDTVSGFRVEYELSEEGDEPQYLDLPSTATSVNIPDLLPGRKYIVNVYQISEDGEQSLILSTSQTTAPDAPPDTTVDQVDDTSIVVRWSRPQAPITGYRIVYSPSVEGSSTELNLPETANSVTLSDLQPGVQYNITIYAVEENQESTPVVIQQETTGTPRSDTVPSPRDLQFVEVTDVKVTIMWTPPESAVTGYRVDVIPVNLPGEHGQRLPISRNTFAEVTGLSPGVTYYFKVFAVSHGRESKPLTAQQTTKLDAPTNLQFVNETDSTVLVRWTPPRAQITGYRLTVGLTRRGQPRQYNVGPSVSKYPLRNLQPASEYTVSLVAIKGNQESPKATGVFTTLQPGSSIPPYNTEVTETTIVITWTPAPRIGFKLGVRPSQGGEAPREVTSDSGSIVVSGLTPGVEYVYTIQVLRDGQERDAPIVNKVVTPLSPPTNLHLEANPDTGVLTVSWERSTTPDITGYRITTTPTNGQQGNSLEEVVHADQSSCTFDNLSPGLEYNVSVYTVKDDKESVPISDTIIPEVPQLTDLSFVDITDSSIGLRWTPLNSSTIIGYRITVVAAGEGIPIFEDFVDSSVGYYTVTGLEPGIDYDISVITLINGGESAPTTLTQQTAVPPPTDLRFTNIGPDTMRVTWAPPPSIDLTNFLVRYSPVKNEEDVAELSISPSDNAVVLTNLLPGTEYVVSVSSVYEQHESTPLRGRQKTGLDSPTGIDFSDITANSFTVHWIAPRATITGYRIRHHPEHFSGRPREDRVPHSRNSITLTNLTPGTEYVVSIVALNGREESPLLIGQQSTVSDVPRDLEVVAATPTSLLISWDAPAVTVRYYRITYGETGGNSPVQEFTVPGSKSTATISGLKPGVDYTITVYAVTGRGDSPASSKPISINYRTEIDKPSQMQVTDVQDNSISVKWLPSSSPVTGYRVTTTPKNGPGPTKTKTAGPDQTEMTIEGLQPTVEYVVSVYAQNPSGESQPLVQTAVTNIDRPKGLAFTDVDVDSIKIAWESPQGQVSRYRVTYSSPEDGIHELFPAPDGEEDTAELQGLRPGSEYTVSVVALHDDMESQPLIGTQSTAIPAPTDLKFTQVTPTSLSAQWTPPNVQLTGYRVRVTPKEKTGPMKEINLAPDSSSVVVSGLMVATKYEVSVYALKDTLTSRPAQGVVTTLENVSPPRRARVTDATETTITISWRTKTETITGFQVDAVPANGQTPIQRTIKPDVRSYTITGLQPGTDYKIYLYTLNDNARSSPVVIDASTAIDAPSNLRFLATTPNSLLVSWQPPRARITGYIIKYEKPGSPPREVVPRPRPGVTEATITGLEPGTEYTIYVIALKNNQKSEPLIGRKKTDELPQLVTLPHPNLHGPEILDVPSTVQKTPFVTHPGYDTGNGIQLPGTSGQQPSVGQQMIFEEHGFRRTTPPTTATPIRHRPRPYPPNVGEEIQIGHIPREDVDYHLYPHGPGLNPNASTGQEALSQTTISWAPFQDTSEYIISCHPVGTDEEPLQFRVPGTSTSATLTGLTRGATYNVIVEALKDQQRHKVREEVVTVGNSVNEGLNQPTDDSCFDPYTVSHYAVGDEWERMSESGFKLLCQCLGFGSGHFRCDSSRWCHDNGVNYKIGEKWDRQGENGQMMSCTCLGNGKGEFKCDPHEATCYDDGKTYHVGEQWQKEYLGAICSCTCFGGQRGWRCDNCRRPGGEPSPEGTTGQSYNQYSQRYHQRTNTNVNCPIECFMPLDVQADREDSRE
Sequence of UniProt Q14247 (Q14247 whole entry): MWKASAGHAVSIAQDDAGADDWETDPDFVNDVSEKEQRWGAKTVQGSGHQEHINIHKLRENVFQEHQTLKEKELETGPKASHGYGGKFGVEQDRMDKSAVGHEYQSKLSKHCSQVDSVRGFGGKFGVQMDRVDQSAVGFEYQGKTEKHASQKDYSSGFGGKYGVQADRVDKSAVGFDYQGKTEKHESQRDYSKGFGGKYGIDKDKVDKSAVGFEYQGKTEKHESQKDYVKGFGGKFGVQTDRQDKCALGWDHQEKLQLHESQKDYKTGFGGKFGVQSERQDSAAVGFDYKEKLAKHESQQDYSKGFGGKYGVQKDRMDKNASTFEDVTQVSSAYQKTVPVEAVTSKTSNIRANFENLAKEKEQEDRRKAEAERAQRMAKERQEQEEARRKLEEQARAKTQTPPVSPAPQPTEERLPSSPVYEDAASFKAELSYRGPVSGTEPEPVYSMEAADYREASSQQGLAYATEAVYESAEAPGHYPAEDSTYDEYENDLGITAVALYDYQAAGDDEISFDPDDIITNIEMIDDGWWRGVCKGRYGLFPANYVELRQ
Sequence of UniProt Q7Z3B1 (Q7Z3B1 whole entry, looked up): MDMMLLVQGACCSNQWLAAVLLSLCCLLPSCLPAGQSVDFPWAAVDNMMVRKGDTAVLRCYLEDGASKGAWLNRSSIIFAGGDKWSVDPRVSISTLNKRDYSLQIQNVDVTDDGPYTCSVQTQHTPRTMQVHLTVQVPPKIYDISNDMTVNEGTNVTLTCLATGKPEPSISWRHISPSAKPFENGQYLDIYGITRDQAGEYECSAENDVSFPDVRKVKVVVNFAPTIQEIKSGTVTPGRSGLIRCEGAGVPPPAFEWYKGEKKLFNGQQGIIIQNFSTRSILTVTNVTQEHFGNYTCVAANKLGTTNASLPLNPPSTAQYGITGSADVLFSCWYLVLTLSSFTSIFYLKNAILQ

Target | lysine labeling ratio R10:1
UniProt Q15149 (lysine site: K792) | 1.45 (active)
PRDX1 (lysine site: K93) (UniProt Q06830) | 4.52
RPL5 (lysine site: K284) (UniProt P46777) | 1.68 (active)
FLNA (lysine site: K520) (UniProt P21333) | 2.73
UniProt Q15223 (lysine site: K190) | 1.25 (active)
NEGR1 (lysine site: K84) (UniProt Q7Z3B1) | 1.36 (active)
NPTN (lysine site: K244) (UniProt Q9Y639) | 8.84
PTPRF (lysine site: K61) (UniProt P10586) | 1.48 (active)
ITGAV (lysine site: K499) (UniProt P06756) | 3.64
CTTN (lysine site: K184) (UniProt Q14247) | 1.5 (active)
FLNB (lysine site: K987) (UniProt O75369) | 5.99
SND1 (lysine site: K177) (UniProt Q7KZF4) | 0.9 (active)
CLU (lysine site: K62) (UniProt P10909) | 1.13 (active)
FN1 (lysine site: K149) (UniProt P02751) | 1.99 (active)
UniProt Q9UHA4 (lysine site: K12) | 3.79
C3 (lysine site: K692) (UniProt P01024) | 7.71
CCT7 (lysine site: K250) (UniProt Q99832) | 1.57 (active)
ALDOA (lysine site: K111) (UniProt P04075) | 4.71
HNRNPU (lysine site: K565) (UniProt Q00839) | 3.39
LAMC1 (lysine site: K1425) (UniProt P11047) | 2.54

Target | lysine labeling ratio R10:1
RPL28 (lysine site: K19) (UniProt P46779) | 0.79 (active)
UniProt P55072 (lysine site: K754) | 2.84
TAGLN2 (lysine site: K156) (UniProt P37802) | 1.43 (active)
PSMA1 (lysine site: K115) (UniProt P25786) | 4.28
FAT4 (lysine site: K1809) (UniProt Q6V0I7) | 1.9 (active)
UniProt Q8WXI7 (lysine site: K10462) | 1.27 (active)
UniProt P62701 (lysine site: K106) | 2.28
TUFM (lysine site: K91) (UniProt P49411) | 2.38
UniProt Q6NZI2 (lysine site: K122) | 5.32
HSD17B12 (lysine site: K261) (UniProt Q53GQ0) | 1.88 (active)
PDIA4 (lysine site: K637) (UniProt P13667) | 2.44
PDIA4 (lysine site: K245) (UniProt P13667) | 1.07 (active)
UniProt P62249 (lysine site: K130) | 4.97
FBLN1 (lysine site: K187) (UniProt P23142) | 2.05
FLOT1 (lysine site: K285) (UniProt O75955) | 1.67 (active)
SPTBN1 (lysine site: K1884) (UniProt Q01082) | 4.5
RPS5 (lysine site: K63) (UniProt P46782) | 3.35
CRIM1 (lysine site: K176) (UniProt Q9NZV1) | 2.01
UGT8 (lysine site: K195) (UniProt Q16880) | 1.49 (active)
TKT (lysine site: K353) (UniProt P29401) | 6
